BAZ2B block – BAZ2B (human) inhibition; 360,000 compounds, 4.4% hits; Q9UIF8; Potency, µM (series often up to 114 µM), for inactives: top-dose activity change, negative = inhibition, usual class: inhibitors; AID 504333; AlphaScreen BAZ2B-H3K14Ac peptide displacement; further: on the % scale 0 is the no-effect control and ±100 the full control effect; nearly all actives have a fitted effect of over 60% in size
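BAZ2B 50 nM plus b-H3(5-23)K14Ac 50 nM, PBS pH 7.4/0.01% Tween-20, 30 min RT; compound added (max 110 uM), 30 min RT; streptavidin donor/Ni-chelate acceptor beads 10 ug/mL final, 20 min dark; AlphaScreen read.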
HP1b chromo inh – inhibitors of HP1-beta chromodomain binding to methylated histone tails. AlphaScreen HP1-beta / biotin-H3K9me3 peptide binding. 390,000 compounds, 0.56% hits. Potency, µM (doses to about 114 µM), inactives show at the highest dose activity change, negative = inhibition, most hits filed as inhibitors; further: nearly all actives have a fitted effect of over 70% in size
Target sequence (P83916 whole entry, looked up): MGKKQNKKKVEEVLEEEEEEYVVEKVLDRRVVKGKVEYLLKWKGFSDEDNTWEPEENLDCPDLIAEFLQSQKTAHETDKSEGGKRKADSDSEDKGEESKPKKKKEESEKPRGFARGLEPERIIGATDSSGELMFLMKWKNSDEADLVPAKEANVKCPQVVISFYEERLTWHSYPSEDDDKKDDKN
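HP1-beta protein (50 nM final) preincubated 30 min at room temperature with biotinylated H3(1-18)K9me3 peptide (50 nM) in PBS pH 7.4, 0.01% Tween-20, then compound added for 30 min. AlphaScreen streptavidin donor/nickel chelate acceptor beads (10 ug/mL final), 30 min dark, luminescence read.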
G9a inh – blocks human histone lysine methyltransferase G9a | Potency, µM (doses to about 102 µM), without a hit: at the highest dose activity, negative = inhibition, actives largely listed as inhibitors | 350,000 compounds, 8.8% hits | Q96KQ7 | G9a H3K9 monomethylation, AlphaScreen, 2 h; further: on the % scale 0 is the no-effect control and ±100 the full control effect; nearly all actives have a fitted effect of over 75% in size
Target sequence (Q96KQ7 913-1193 limits assumed): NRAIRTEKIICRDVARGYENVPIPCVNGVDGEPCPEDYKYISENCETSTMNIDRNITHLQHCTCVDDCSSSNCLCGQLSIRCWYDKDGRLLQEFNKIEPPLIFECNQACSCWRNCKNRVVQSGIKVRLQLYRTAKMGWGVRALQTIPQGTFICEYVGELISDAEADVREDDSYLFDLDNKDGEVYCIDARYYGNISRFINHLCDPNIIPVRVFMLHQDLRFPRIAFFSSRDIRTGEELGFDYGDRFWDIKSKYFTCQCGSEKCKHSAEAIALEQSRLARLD
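G9a (20 nM) was preincubated 15 min with compound, then reacted 2 h at room temperature with 500 nM biotin-H3K9 peptide and 20 µM SAM. Monomethyl-H3K9 detected by AlphaScreen using anti-H3K9me1 antibody.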
Sfp inh – inhibitors of Bacillus subtilis Sfp phosphopantetheinyl transferase. Q9F4F7. Biochemical Sfp PPTase activity, qHTS. Potency, µM, for inactives: largest response in the series, negative = inhibition, actives largely listed as inhibitors. 310,000 compounds, 3.5% hits;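 further: the enzyme is Sfp with the accession as filed and its product quenches rhodamine fluorescence; 0% = enzyme reaction without inhibitor and -100% = no enzyme wells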
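Buffer: 50 mM Hepes-Na pH 7.6, 10 mM MgCl2, 0.01% Nonidet P-40, 0.01% BSA. Enzyme 15 nM, pre-exposed to compound 15 min; substrates then added and fluorescence change tracked over 30 min.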
L3MBTL1 block – inhibitors of human L3MBTL1; Q9Y468; AlphaScreen L3MBTL1–H3K9me1 peptide binding; Potency, µM (top dose mostly 57.1 µM), without a hit: top-dose activity, negative = inhibition, actives largely listed as inhibitors; 230,000 compounds, 0.66% hits; AID 485360; further: on the % scale 0 is the no-effect control and ±100 the full control effect; nearly all actives have a fitted effect of over 60% in size
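AlphaScreen proximity signal between nickel-chelate acceptor and streptavidin donor beads (final 10 ug/mL) reports binding of 50 nM L3MBTL1 to 75 nM biotin-H3 K9me1 peptide; complex incubated with compounds 30 min at room temperature; cefsulodin titration as control.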
JMJD2A Tudor – inhibitors of human JMJD2A Tudor domain; 390,000 compounds, 4.4% hits; AID 504339; Potency, µM (highest dose often 114 µM), for the others: at the top dose activity change, negative = inhibition, hits mostly inhibitors; AlphaScreen JMJD2A-Tudor / H3K4me3 peptide binding; further: on the % scale 0 is the no-effect control and ±100 the full control effect; nearly all actives have a fitted effect of over 50% in size
The depositor's hits bear a star; ? = inconclusive; · = not tested or not shown; [ ] = dose if it differs, or a comment. In the library only some 12% were active in any assay of this set; here they are far more common. The call rests on the fitted dose curve; in most records, active means well fitted curve in the direction sought with a large enough effect; inconclusive means small, poorly fitted or top-dose-only effect, or another doubt; inactive means no such curve, though single readings can be large; an effect the other way counts as inactive or inconclusive. Potency means the concentration at half of the fitted maximal effect.

SMILES | BAZ2B block | HP1b chromo inh | G9a inh | Sfp inh | L3MBTL1 block | JMJD2A Tudor
COc1cc(C2C(C(=O)c3ccco3)=C(O)C(=O)N2c2cc(C)on2)cc(Br)c1O (stereo unspecified) | 1% | -4% | 0%[59 µM] | -4% | 0% | ?
COc1ccc(NC(=O)Nc2ccc([N+](=O)[O-])cc2)cn1 | ? | 19% | ? | -7% | · | -25%
COc1ccc(NC(=O)c2c(-c3ccccc3)c(-c3ccccc3)nn(C)c2=O)cc1OC | -6% | 23% | 2%[59 µM] | · | · | -15%
CCCn1c(SCC(=O)c2cc(C)n(-c3cc(C)on3)c2C)n[nH]c1=O | -10% | -12% | ? | · | -7% | -28%
O=C(COC(=O)[C@H](Cc1ccccc1)NC(=O)c1cccs1)Nc1c(Cl)cccc1Cl | -2% | 24% | 50µM* | 12% | 5% | -17%
NC(=O)Nn1c(CCC(=O)O)ccc1-c1ccc(Cl)cc1 | -18% | 1% | 21%[12.7 µM] | 23% | · | -19%
Cc1ccc(CNC(=O)CSc2nc3ccsc3c(=O)n2-c2ccc(C(=O)O)cc2)cc1 | -1% | 30% | 5%[59 µM] | · | · | -4%
COCCCNC(=S)NNC(=S)Nc1cccc(Cl)c1 | -26% | -12% | · | 22µM* | 42% | 3.2µM*
CC(C)C(=O)Nc1cc(S(=O)(=O)N2CCOCC2)ccc1N1CCCCC1 | · | ? | · | · | -2% | -26%
Cc1cc(C)cc(-n2cccc2/C=C2/C(=N)N3C(=NC2=O)SN=C3S(C)(=O)=O)c1 | 56µM* | -19% | ? | ? | · | ?
COC(=O)C1=C(C(=O)OC)[C@@H]2N(Cc3ccccc3)c3ccccc3[C@@]23C[C@@H](C(=O)OC)N(S(=O)(=O)c2c(C)noc2C)C3=N1 | · | · | · | -4% | · | ·
CC(C)CN1CCCC2(CCN(S(=O)(=O)c3ccccc3)CC2)C1 | · | · | 8%[12.7 µM] | 14% | · | ·
CCc1nnc(NC(=O)c2ccc3ccccc3n2)s1 | 2% | -11% | 50µM* | ? | ? | -8%
O=C(c1ccc([N+](=O)[O-])cc1)N1CCSC1c1ccc(Br)cc1 (stereo unspecified) | ? | 16µM* | ? | 7% | · | -12%[11.4 µM]
CC1=NN(C(N)=S)C(=O)C1N=Nc1cccc(Cl)c1C (stereo unspecified) | 45µM* | ? | · | 9% | -7% | 50µM*
Cc1ccc(S(=O)(=O)N/N=C\c2ccc([N+](=O)[O-])o2)cc1 | -5% | 4% | 3.5µM* | -13% | 0% | -25%
COc1cccc(C(=O)/C=C/Nc2cccc(O)c2)c1 | -33% | 10% | 14µM* | -7% | · | -32%
Cc1ccc(-n2c(O)c(C=Nc3ccccc3-c3n[nH]c(=S)[nH]c3=O)c3ccccc3c2=O)cc1C | 45µM* | -36% | ? | -4% | -14% | 50µM*
CN(C)S(=O)(=O)N(CC(=O)N(Cc1ccccc1)Cc1ccccc1)c1ccccc1 | 56µM* | 8% | -4%[59 µM] | -11% | · | ?
O=C(O)CCc1ccc(-c2ccc(F)cc2)n1Cc1ccco1 | -37% | 1% | 9%[12.7 µM] | -13% | -4% | ?
CNC(=S)Nc1cccc(C(C)=O)c1 | -17% | 22% | -17% | 17% | -2% | -4%[11.4 µM]
CCOc1ccc(-c2nc(SCC(=O)Nc3ccc(C)c(C)c3)n3[nH]c(=O)cc3n2)cc1 | 50µM* | ? | -4%[59 µM] | · | · | 50µM*
Cc1ccc(N2CC(C(=O)Nc3cccc(C(=O)NC4CC4)c3)CC2=O)cc1 (stereo unspecified) | -37% | 27% | 5%[12.7 µM] | · | ? | -14%
O=C(Nc1ccc(-c2cn3c(n2)SCC3)cc1)c1ccco1 | -30% | -2% | 28µM* | -11% | -4% | -15%
COc1ccc(F)cc1S(=O)(=O)Nc1cccc(-c2ccc(N3CCCCCC3)nn2)c1 | -14% | 10%[57 µM] | -29%[59 µM] | · | · | -19%
SMILES | BAZ2B block | HP1b chromo inh | G9a inh | Sfp inh | L3MBTL1 block | JMJD2A Tudor
CC/C(=C/c1sc2ccccc2[n+]1CC)SC | ? | 31% | -19%[59 µM] | -3% | -3% | 25µM*
Cc1cccc(N/C(N)=N/c2nc(C(F)(F)F)cc(=O)[nH]2)c1C | 1% | 5% | 7%[59 µM] | -8% | -5% | ?
Cn1c(=O)c(C(=O)NCC2CCCO2)c(O)c2ccccc21 (stereo unspecified) | -26% | 9% | -39% | 24% | 13% | 28µM*
Cc1ccc(C)c(-n2c(-c3ccc4c(c3)OCO4)n[nH]c2=S)c1 | ? | -6% | 4µM* | -2% | -9% | 25µM*
COc1ccc(/C=C/C(=O)c2cc(Br)ccc2O)cc1OC | ? | 38% | 25µM* | -13% | -21% | -19%
CCN1CCN(c2ccc(S(=O)(=O)N3CCCCC3)cc2NC(=O)c2cccc(OC(F)F)c2)CC1 | 2% | 15% | 13µM* | · | -5% | -23%
COCCn1c(SCC(=O)NCC2CCCO2)nc2c(c1=O)SCC2 (stereo unspecified) | -19% | 27% | 25% | 11% | · | 89µM*
Nn1cnnc1SC1CCCCC1NS(=O)(=O)c1ccccc1 (stereo unspecified) | 71µM* | 7% | ? | -28% | 18% | -21%
Fc1ccccc1-c1nc(-c2ccccc2)oc1NC1CCCCC1 | · | · | · | -15% | · | ·
COc1cc(OC)c(OC)cc1CNCCSc1nnnn1-c1ccccc1 | ? | 7% | -27%[59 µM] | · | · | ?
Cc1cc(C)c(C(=O)COC(=O)c2cc([N+](=O)[O-])ccc2N2CCOCC2)cc1C | -25% | 18% | 16µM* | · | -1% | -26%
COc1ccc(Nc2nc(-c3cccc(Cl)c3)c3c(n2)-c2ccccc2OC3)cc1 | 7% | 34% | -7%[59 µM] | · | · | 6%
